PMC7862700, “An all-to-all approach to the identification of sequence-specific readers for epigenetic DNA modifications on cytosine”

Assays:
Assay in all cases: DAPPL (digital affinity profiling via proximity ligation, sequencing); 10 mM Tris-HCl pH 7.5, 50 mM NaCl, 1 mM DTT, 4% glycerol, room temperature, 30 min; GST-TFs on glutathione beads, 16-mer random dsDNA library, 0.1% formaldehyde crosslink after washing; high values mean tight binding
FEV = target: T1, FEV (Homo sapiens, UniProt Q99581 1-238); details: protein: recombinant; tags: N-terminal GST; dsDNA, one strand shown
T1 sequence: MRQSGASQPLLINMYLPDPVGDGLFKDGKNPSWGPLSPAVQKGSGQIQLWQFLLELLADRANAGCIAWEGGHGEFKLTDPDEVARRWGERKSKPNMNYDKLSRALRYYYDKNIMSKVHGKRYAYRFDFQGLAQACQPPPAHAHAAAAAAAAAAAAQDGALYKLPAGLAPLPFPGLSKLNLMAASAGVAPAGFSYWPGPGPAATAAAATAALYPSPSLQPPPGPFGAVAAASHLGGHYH
Method in brief: (§1)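 Sequencing on an Illumina NextSeq500 followed washing, crosslinking with 0.1% formaldehyde, proximity ligation (BsaI/T4 ligase, 1 h, 37 °C) and PCR amplification of pools that had been incubated for 30 min at room temperature with 200 nmole of a random double-stranded 16-mer DNA library in Tris/NaCl/DTT/glycerol buffer. Each pool held DNA-barcoded human transcription factors, expressed in yeast as GST fusions and captured on glutathione beads, plus a tag-only sample. Binding signal is a hexamer's read frequency for a factor divided by its frequency in the tag-only sample.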

ETV5 = ETV5 (Homo sapiens, UniProt P41161 1-510); details: protein: recombinant; tags: N-terminal GST; dsDNA, one strand shown
Method in brief: as §1

HSF1 = HSF1 (Homo sapiens, UniProt Q00613 1-529); details: protein: recombinant; tags: N-terminal GST; chain copies: 3; dsDNA, one strand shown
Method in brief: as §1

SPIC = target: T2, SPIC (Homo sapiens, UniProt Q8N5J4 1-248); details: protein: recombinant; tags: N-terminal GST; dsDNA, one strand shown
T2 sequence: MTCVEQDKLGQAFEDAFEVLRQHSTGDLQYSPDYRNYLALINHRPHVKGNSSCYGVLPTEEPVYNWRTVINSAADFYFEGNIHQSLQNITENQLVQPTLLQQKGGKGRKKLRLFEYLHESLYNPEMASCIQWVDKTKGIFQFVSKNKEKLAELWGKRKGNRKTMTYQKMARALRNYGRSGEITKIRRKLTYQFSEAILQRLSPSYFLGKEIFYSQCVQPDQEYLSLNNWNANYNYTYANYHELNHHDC
Method in brief: as §1

ELF4 = ELF4 (Homo sapiens, UniProt Q99607 1-663); details: protein: recombinant; tags: N-terminal GST; dsDNA, one strand shown
Method in brief: as §1

ELK4 = target: T3, ELK4 (Homo sapiens, UniProt P28324-2 1-405); details: protein: recombinant; tags: N-terminal GST; dsDNA, one strand shown
T3 sequence: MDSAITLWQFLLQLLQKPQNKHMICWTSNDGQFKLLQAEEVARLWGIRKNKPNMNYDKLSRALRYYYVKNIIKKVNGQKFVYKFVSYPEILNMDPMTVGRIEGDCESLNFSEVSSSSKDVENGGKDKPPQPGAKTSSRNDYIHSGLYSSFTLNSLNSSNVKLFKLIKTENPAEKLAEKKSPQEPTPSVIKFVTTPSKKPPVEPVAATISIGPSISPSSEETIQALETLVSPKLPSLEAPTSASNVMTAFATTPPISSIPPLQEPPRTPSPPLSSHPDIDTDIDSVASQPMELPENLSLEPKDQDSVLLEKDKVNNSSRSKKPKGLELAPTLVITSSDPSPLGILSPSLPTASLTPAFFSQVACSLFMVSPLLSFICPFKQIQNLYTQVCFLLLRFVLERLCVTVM
Method in brief: as §1

ETV2 = target: T4, ETV2 (Homo sapiens, UniProt O00321 1-342); details: protein: recombinant; tags: N-terminal GST; dsDNA, one strand shown
T4 sequence: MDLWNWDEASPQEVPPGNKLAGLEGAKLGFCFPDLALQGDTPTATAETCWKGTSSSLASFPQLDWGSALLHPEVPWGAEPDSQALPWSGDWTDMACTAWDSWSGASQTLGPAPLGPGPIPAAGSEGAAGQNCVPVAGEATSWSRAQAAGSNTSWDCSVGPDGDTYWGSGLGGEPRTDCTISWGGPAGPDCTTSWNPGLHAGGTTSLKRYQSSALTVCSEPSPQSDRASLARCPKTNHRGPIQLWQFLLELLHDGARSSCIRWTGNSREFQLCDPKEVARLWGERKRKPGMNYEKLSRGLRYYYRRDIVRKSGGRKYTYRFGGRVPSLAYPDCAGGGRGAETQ
Method in brief: as §1

ELF3 = target: T5, ELF3 (Homo sapiens, UniProt P78545 1-371); details: protein: recombinant; tags: N-terminal GST; dsDNA, one strand shown
T5 sequence: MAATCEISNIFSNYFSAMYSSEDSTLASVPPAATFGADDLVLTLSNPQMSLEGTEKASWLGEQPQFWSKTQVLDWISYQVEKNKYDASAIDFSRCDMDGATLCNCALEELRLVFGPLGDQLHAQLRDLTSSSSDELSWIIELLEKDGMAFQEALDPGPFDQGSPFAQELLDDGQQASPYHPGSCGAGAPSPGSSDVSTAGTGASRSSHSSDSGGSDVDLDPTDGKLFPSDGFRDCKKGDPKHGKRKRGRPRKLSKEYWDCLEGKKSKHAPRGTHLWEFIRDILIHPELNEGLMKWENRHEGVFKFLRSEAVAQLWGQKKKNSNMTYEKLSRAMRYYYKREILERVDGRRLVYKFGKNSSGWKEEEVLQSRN
Method in brief: as §1

CRX = CRX (Homo sapiens, UniProt O43186 1-299); details: protein: recombinant; tags: N-terminal GST; dsDNA, one strand shown
Method in brief: as §1

ERF = target: T6, ERF (Homo sapiens, UniProt P50548 1-548); details: protein: recombinant; tags: N-terminal GST; dsDNA, one strand shown
T6 sequence: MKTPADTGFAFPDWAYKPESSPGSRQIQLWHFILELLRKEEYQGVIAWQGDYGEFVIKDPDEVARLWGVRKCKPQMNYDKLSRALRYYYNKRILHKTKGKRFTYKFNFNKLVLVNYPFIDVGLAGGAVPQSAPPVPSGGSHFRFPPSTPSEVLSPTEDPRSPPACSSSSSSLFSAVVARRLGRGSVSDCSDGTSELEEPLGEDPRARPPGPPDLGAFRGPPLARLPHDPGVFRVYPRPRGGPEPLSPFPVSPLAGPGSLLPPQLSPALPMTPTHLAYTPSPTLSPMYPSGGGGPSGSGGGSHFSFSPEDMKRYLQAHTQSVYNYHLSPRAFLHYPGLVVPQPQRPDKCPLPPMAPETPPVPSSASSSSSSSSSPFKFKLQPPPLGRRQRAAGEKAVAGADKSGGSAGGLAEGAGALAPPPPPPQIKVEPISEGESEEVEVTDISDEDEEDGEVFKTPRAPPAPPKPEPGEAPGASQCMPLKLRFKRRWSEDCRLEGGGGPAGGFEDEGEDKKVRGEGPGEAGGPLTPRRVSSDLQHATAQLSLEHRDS
Method in brief: as §1

ETV3L = target: T7, ETV3L (Homo sapiens, UniProt Q6ZN32 1-361); details: protein: recombinant; tags: N-terminal GST; dsDNA, one strand shown
T7 sequence: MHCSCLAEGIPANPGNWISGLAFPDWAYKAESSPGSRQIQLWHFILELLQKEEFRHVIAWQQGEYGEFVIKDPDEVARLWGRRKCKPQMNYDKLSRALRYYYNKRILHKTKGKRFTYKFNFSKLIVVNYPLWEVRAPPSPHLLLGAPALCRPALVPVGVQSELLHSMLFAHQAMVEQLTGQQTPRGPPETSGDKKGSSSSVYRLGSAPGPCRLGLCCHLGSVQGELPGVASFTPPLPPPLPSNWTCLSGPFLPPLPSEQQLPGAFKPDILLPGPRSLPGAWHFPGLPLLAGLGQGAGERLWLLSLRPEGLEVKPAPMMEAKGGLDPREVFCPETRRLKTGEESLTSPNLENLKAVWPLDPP
Method in brief: as §1

ETS2 = target: T8, ETS2 (Homo sapiens, UniProt P15036 1-469); details: protein: recombinant; tags: N-terminal GST; dsDNA, one strand shown
T8 sequence: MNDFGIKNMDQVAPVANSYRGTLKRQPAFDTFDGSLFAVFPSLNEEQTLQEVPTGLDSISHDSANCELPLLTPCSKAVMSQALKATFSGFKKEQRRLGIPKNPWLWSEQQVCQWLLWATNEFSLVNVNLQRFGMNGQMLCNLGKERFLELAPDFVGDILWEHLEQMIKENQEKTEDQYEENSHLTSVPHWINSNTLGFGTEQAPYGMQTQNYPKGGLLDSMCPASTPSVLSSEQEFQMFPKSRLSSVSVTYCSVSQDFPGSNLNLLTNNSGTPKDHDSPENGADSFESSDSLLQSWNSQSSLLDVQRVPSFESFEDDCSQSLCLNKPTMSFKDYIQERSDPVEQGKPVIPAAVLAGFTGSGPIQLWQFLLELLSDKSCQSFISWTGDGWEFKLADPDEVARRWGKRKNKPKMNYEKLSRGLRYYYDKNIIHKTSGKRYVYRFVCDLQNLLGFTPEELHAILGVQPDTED
Method in brief: as §1

SPDEF = target: T9, SPDEF (Homo sapiens, UniProt O95238 1-335); details: protein: recombinant; tags: N-terminal GST; dsDNA, one strand shown
T9 sequence: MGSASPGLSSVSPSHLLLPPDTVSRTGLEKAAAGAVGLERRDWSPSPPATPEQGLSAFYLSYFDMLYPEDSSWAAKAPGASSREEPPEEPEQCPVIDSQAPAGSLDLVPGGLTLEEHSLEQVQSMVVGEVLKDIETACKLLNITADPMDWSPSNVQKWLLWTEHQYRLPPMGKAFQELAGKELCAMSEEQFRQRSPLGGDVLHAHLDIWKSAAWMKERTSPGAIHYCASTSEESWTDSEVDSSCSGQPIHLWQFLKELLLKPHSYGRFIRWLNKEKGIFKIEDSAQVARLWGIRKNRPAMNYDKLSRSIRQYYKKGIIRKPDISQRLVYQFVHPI
Method in brief: as §1

ETV7 = target: T10, ETV7 (Homo sapiens, UniProt Q9Y603 1-341); details: protein: recombinant; tags: N-terminal GST; dsDNA, one strand shown
T10 sequence: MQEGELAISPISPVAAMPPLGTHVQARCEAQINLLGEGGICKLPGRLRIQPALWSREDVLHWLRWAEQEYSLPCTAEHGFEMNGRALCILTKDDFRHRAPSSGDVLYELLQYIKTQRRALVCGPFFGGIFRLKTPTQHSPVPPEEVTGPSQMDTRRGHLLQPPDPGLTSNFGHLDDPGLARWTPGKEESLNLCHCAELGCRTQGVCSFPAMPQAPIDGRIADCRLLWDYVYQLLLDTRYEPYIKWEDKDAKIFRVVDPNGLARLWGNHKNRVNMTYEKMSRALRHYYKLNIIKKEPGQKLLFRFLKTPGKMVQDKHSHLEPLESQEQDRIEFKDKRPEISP
Method in brief: as §1

ELF5 = target: T11, ELF5 (Homo sapiens, UniProt Q9UKW6-2 1-255); details: protein: recombinant; tags: N-terminal GST; dsDNA, one strand shown
T11 sequence: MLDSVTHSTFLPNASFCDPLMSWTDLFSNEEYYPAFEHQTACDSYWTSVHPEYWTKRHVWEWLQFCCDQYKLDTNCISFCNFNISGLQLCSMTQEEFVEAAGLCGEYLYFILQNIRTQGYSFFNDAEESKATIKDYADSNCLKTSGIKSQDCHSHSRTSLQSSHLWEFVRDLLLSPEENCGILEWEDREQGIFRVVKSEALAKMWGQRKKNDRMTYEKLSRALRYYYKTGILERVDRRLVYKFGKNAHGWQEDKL
Method in brief: as §1

ETV3 = target: T12, ETV3 (Homo sapiens, UniProt P41162-2 1-143); details: protein: recombinant; tags: N-terminal GST; dsDNA, one strand shown
T12 sequence: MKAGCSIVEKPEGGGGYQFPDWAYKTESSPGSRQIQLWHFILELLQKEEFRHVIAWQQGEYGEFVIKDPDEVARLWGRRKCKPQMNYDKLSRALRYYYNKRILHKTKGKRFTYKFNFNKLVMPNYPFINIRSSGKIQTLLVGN
Method in brief: as §1

ETV6 = ETV6 (Homo sapiens, UniProt P41212 1-452); details: protein: recombinant; tags: N-terminal GST; dsDNA, one strand shown
Method in brief: as §1

Sequence of ETV6 (P41212 whole entry): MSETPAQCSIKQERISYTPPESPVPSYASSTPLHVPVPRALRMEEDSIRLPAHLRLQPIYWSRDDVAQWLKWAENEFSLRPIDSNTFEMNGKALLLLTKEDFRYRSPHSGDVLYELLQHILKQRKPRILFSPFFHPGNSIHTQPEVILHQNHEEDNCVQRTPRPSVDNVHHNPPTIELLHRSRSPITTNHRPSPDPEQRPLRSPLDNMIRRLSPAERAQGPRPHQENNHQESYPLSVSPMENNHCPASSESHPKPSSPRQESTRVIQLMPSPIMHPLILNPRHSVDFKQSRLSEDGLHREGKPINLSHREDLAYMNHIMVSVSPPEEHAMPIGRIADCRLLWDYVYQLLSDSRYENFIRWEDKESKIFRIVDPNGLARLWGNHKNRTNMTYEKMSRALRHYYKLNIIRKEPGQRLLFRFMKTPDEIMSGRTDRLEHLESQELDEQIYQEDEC
Sequence of CRX (O43186 whole entry): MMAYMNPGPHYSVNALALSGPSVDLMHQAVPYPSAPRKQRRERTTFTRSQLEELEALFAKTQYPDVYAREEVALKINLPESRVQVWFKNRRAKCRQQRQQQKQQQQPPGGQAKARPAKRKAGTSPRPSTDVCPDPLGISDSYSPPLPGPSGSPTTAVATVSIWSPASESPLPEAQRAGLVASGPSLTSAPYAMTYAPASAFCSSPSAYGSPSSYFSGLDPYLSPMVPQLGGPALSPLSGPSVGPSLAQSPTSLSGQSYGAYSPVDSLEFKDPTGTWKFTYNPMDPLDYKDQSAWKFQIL
Sequence of ELF4 (Q99607 whole entry): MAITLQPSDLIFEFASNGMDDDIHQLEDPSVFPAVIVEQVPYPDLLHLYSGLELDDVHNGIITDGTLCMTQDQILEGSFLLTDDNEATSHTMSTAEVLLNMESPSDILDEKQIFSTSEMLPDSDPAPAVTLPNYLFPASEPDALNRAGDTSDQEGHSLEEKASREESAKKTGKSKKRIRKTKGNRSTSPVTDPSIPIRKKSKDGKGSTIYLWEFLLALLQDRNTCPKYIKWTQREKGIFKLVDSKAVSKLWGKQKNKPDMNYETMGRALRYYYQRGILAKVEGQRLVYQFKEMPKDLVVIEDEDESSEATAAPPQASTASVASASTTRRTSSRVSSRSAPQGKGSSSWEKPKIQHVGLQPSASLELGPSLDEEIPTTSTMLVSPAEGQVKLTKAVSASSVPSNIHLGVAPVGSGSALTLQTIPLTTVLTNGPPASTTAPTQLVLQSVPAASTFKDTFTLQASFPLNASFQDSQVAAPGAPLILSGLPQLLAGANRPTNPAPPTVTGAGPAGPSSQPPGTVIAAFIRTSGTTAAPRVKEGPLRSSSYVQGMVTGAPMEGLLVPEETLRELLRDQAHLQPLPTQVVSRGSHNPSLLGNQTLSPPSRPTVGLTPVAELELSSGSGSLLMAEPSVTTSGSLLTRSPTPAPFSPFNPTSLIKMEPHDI
Sequence of ETV5 (P41161 whole entry): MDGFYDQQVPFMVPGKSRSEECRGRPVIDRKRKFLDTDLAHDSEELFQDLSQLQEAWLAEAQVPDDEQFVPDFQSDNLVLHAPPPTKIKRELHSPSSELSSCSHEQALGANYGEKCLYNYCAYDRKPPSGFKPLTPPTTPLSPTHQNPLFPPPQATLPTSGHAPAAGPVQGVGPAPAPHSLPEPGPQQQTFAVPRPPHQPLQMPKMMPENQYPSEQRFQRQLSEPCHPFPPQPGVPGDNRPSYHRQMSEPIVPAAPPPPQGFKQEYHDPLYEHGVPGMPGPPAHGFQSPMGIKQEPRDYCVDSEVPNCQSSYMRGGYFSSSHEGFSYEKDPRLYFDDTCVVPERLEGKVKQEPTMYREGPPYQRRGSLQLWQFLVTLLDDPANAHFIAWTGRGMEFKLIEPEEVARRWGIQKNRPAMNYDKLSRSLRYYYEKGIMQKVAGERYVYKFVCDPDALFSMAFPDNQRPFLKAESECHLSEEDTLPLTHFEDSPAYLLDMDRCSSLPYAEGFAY
Sequence of HSF1 (Q00613 whole entry): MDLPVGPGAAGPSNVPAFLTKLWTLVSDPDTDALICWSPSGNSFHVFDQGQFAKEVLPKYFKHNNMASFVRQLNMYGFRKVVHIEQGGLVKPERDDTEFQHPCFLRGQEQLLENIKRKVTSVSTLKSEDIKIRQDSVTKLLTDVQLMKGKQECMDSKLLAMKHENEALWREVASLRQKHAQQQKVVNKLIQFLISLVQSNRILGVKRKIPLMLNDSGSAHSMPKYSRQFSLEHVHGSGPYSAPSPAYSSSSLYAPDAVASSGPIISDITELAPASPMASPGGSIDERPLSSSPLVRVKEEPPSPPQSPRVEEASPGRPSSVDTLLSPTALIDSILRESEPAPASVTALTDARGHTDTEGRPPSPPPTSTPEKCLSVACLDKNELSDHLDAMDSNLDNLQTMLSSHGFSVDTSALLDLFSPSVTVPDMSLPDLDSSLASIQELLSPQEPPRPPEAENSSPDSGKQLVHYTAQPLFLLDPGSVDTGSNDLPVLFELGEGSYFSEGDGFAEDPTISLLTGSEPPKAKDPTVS

TACTGG
binding signal (FEV): 1.01 fold enrichment (6-mer frequency, TF over GST control) | binding signal (ETV5): 1.1 fold enrichment (6-mer frequency, TF over GST control) | binding signal (HSF1): 1.49 fold enrichment (6-mer frequency, TF over GST control) | binding signal (SPIC): 1.22 fold enrichment (6-mer frequency, TF over GST control) | binding signal (ELF4): 1.19 fold enrichment (6-mer frequency, TF over GST control) | binding signal (ELK4): 1.15 fold enrichment (6-mer frequency, TF over GST control) | binding signal (ETV2): 1.3 fold enrichment (6-mer frequency, TF over GST control) | binding signal (ELF3): 1.17 fold enrichment (6-mer frequency, TF over GST control) | binding signal (CRX): 1.35 fold enrichment (6-mer frequency, TF over GST control) | binding signal (ERF): 1.16 fold enrichment (6-mer frequency, TF over GST control) | binding signal (ETV3L): 1.11 fold enrichment (6-mer frequency, TF over GST control) | binding signal (ETS2): 1.08 fold enrichment (6-mer frequency, TF over GST control) | binding signal (SPDEF): 1.05 fold enrichment (6-mer frequency, TF over GST control) | binding signal (ETV7): 1.12 fold enrichment (6-mer frequency, TF over GST control) | binding signal (ELF5): 1.04 fold enrichment (6-mer frequency, TF over GST control) | binding signal (ETV3): 1.11 fold enrichment (6-mer frequency, TF over GST control) | binding signal (ETV6): 1.15 fold enrichment (6-mer frequency, TF over GST control)
